Test results published in PubChem BioAssay.
“And” between values parts separate entries of the source, which are not always exact repeats. Identical values can stand only once. The source made the active and inactive calls. No stated cut-off is given here; in the data, active means parasite load remaining mostly below about 12% (no sharp cut-off); inactive means mostly above about 10%.

Assay: GFP-Q80 aggregate reduction, neuronal-like cells, cell-based, NGF-treated PC12, GFPQ80 (AID 1614);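 further: lower means fewer inclusions and 0 means no inclusions at all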
Settings: PC12 NGF-treated GFP-polyQ80 inclusion reduction
With `O=C1CC[C@@]2(O)[C@H]3Cc4ccc(O)c5c4C2(CCN3CC2CC2)[C@H]1O5` the inclusion score was 2. `NC1C[C@H]1c1ccccc1` (stereo not given in full) showed an inclusion score of 2. `C[C@@H]1O[C@@H](O[C@H]2C[C@@H](O)[C@]3(CO)C4C(CC[C@]3(O)C2)[C@@]2(O)CC[C@H](C3=CC(=O)OC3)[C@@]2(C)C[C@H]4O)[C@H](O)[C@H](O)[C@H]1O` (stereo not given in full) showed an inclusion score of 2. Work on `CC1[C@H](C)OC(=O)CC(O)CC(O)CC(O)CCC(O)C(O)C[C@]2(O)CC(O)C(C(=O)O)C(CC(OC3O[C@H](C)[C@@H](O)[C@H](N)[C@@H]3O)/C=C/C=C/C=C/C=C/CC/C=C/C=C/[C@H](C)[C@H]1O)O2` (stereo not given in full) yielded an inclusion score of 2. Work on `C[N+](C)(C)CC(=O)[O-]` yielded an inclusion score of 2. With `C#CC1(O)CCC2C3CCC4=CC(=O)CCC4(C)C3CCC21C` (stereo not given) the inclusion score was 2. `CCN1C[C@@]2(COC)C3[C@@H](OC)[C@H]4[C@@H]1[C@]3(C(OC)C[C@H]2O)C1C[C@@]2(O)[C@H](OC(=O)c3ccccc3)C1[C@]4(OC(C)=O)[C@@H](O)[C@@H]2OC` (stereo not given in full) gave an inclusion score of 2. Work on `C=CCN1CC[C@]23c4c5ccc(O)c4OC2C(=O)CC[C@@]3(O)[C@H]1C5` (stereo not given in full) yielded an inclusion score of 2. With `N#CC(O[C@@H]1O[C@H](CO[C@@H]2O[C@H](CO)[C@@H](O)[C@H](O)[C@H]2O)[C@@H](O)[C@H](O)[C@H]1O)c1ccccc1` (stereo not given in full) the inclusion score was 2. For `Oc1ccc2c3c1OC1[C@@H](O)CC[C@@]4(O)[C@@H](C2)N(CC2CCC2)CC[C@]314` (stereo not given in full), the inclusion score was 2. `C=C[C@H]1CN2CC[C@H]1C[C@@H]2[C@H](O)c1ccnc2ccccc12` showed an inclusion score of 2.

Assay: 75Q-TubH aggregate inhibition, S. cerevisiae, yeast (AID 1616)
Settings: S. cerevisiae 75Q-TubH polyglutamine aggregation suppression; stronger effect = higher value
With `O=C1CC[C@@]2(O)[C@H]3Cc4ccc(O)c5c4C2(CCN3CC2CC2)[C@H]1O5` the aggregation suppression score was 1.53. In the case of `C=C[C@H]1CN2CC[C@H]1C[C@@H]2[C@@H](OC(=O)OCC)c1ccnc2ccc(OC)cc12`, the aggregation suppression score is reported as 1.15. For `NC1C[C@H]1c1ccccc1` (stereo not given in full), the aggregation suppression score was 1.29. `C[C@@H]1O[C@@H](O[C@H]2C[C@@H](O)[C@]3(CO)C4C(CC[C@]3(O)C2)[C@@]2(O)CC[C@H](C3=CC(=O)OC3)[C@@]2(C)C[C@H]4O)[C@H](O)[C@H](O)[C@H]1O` (stereo not given in full) gave an aggregation suppression score of 1.24. With `CC1[C@H](C)OC(=O)CC(O)CC(O)CC(O)CCC(O)C(O)C[C@]2(O)CC(O)C(C(=O)O)C(CC(OC3O[C@H](C)[C@@H](O)[C@H](N)[C@@H]3O)/C=C/C=C/C=C/C=C/CC/C=C/C=C/[C@H](C)[C@H]1O)O2` (stereo not given in full) the aggregation suppression score was 0.00787. `C[N+](C)(C)CC(=O)[O-]` showed an aggregation suppression score of 0.998. Molecule `C#CC1(O)CCC2C3CCC4=CC(=O)CCC4(C)C3CCC21C` (stereo not given) has an aggregation suppression score of 1.19. With `CCC(=O)O[C@H]1CCC2C3CCC4=CC(=O)CC[C@]4(C)C3CC[C@@]21C` (stereo not given in full) the aggregation suppression score was 0.523. For `CCN1C[C@@]2(COC)C3[C@@H](OC)[C@H]4[C@@H]1[C@]3(C(OC)C[C@H]2O)C1C[C@@]2(O)[C@H](OC(=O)c3ccccc3)C1[C@]4(OC(C)=O)[C@@H](O)[C@@H]2OC` (stereo not given in full), the aggregation suppression score was 1.1. In the case of `C=CCN1CC[C@]23c4c5ccc(O)c4OC2C(=O)CC[C@@]3(O)[C@H]1C5` (stereo not given in full), the aggregation suppression score is reported as 1.13. In the case of `N#CC(O[C@@H]1O[C@H](CO[C@@H]2O[C@H](CO)[C@@H](O)[C@H](O)[C@H]2O)[C@@H](O)[C@H](O)[C@H]1O)c1ccccc1` (stereo not given in full), the aggregation suppression score is reported as 1.51. `Oc1ccc2c3c1OC1[C@@H](O)CC[C@@]4(O)[C@@H](C2)N(CC2CCC2)CC[C@]314` (stereo not given in full) gave an aggregation suppression score of 1.67. `C=C[C@H]1CN2CC[C@H]1C[C@@H]2[C@H](O)c1ccnc2ccccc12` showed an aggregation suppression score of 1.26.

Assay: P. berghei load reduction in hepatocytes – cell-based, HepG2, luciferase luminescence, HepG2 viability, primary screen (AID 624349);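 further: 100% = mean of DMSO negative control wells on the same plate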
Settings: P. berghei liver stage in HepG2, luciferase luminescence, concentration not given here; parasite load remaining: stronger effect = lower value; viability: measured here: HepG2 viability without parasites
For `O=C1CC[C@@]2(O)[C@H]3Cc4ccc(O)c5c4C2(CCN3CC2CC2)[C@H]1O5`, the parasite load remaining was 70.5% (inactive) and 73.3% (inactive) and the viability was 84.7% and 132%. For `C=C[C@H]1CN2CC[C@H]1C[C@@H]2[C@@H](OC(=O)OCC)c1ccnc2ccc(OC)cc12`, the parasite load remaining was 53% (inactive) and the viability was 91.4%. In the case of `NC1C[C@H]1c1ccccc1` (stereo not given in full), the viability is reported as 72.4% and 86.6% and the parasite load remaining is reported as 139% (inactive) and 41.7% (inactive). For `CNC(C)[C@H](O)c1ccccc1` (stereo not given in full), the viability was 74.2% and the parasite load remaining was 77% (inactive). With `C[C@@H]1O[C@@H](O[C@H]2C[C@@H](O)[C@]3(CO)C4C(CC[C@]3(O)C2)[C@@]2(O)CC[C@H](C3=CC(=O)OC3)[C@@]2(C)C[C@H]4O)[C@H](O)[C@H](O)[C@H]1O` (stereo not given in full) the viability was 38.6% and 15.3% and the parasite load remaining was 242% (inactive) and -0.205% (inactive). With `CC(C)C[C@@H](CN)CC(=O)O` the parasite load remaining was 133% (inactive) and 53% (inactive) and the viability was 88.1% and 116%. For `CC1[C@H](C)OC(=O)CC(O)CC(O)CC(O)CCC(O)C(O)C[C@]2(O)CC(O)C(C(=O)O)C(CC(OC3O[C@H](C)[C@@H](O)[C@H](N)[C@@H]3O)/C=C/C=C/C=C/C=C/CC/C=C/C=C/[C@H](C)[C@H]1O)O2` (stereo not given in full), the viability was 71.5% and 89.6% and the parasite load remaining was 87.6% (inactive) and 108% (inactive). With `C[N+](C)(C)CC(=O)[O-]` the viability was 76.9% and 89.4% and the parasite load remaining was 57.1% (inactive) and 50.8% (inactive). With `C#CC1(O)CCC2C3CCC4=CC(=O)CCC4(C)C3CCC21C` (stereo not given) the parasite load remaining was 62% (inactive) and 21.3% (inactive) and the viability was 93.9% and 81%. For `CCC(=O)O[C@H]1CCC2C3CCC4=CC(=O)CC[C@]4(C)C3CC[C@@]21C` (stereo not given in full), the parasite load remaining was 54.4% (inactive) and the viability was 99.7%. For `CCN1C[C@@]2(COC)C3[C@@H](OC)[C@H]4[C@@H]1[C@]3(C(OC)C[C@H]2O)C1C[C@@]2(O)[C@H](OC(=O)c3ccccc3)C1[C@]4(OC(C)=O)[C@@H](O)[C@@H]2OC` (stereo not given in full), the viability was 79.4% and 105% and the parasite load remaining was 85.5% (inactive) and 32.5% (inactive). For `C=CCN1CC[C@]23c4c5ccc(O)c4OC2C(=O)CC[C@@]3(O)[C@H]1C5` (stereo not given in full), the viability was 79.4% and 88.1% and the parasite load remaining was 96.1% (inactive) and 54.5% (inactive). In the case of `C=C1CC2C(CC[C@]3(C)C(=O)CCC23)[C@@]2(C)C=CC(=O)C=C12` (stereo not given in full), the viability is reported as 99% and the parasite load remaining is reported as 9.27% (inactive). For `CC(CO)NC(=O)C1C=C2c3cccc4[nH]cc(c34)C[C@H]2N(C)C1` (stereo not given in full), the viability was 72.8% and 111% and the parasite load remaining was 81.6% (inactive) and 59.7% (inactive). For `C[C@]12CCC(=O)C=C1C=CC1C2CC[C@@]2(C)C1CC[C@@]2(O)CCC(=O)O` (stereo not given in full), the viability was 62.7% and 93.1% and the parasite load remaining was 99.8% (inactive) and 46.1% (inactive). With `N#CC(O[C@@H]1O[C@H](CO[C@@H]2O[C@H](CO)[C@@H](O)[C@H](O)[C@H]2O)[C@@H](O)[C@H](O)[C@H]1O)c1ccccc1` (stereo not given in full) the parasite load remaining was 116% (inactive) and the viability was 70.2%. For `Oc1ccc2c3c1OC1[C@@H](O)CC[C@@]4(O)[C@@H](C2)N(CC2CCC2)CC[C@]314` (stereo not given in full), the viability was 75.1% and 93.8% and the parasite load remaining was 136% (inactive) and 45% (inactive). With `C=C[C@H]1CN2CC[C@H]1C[C@@H]2[C@H](O)c1ccnc2ccccc12` the parasite load remaining was 84.2% (inactive) and 28.1% (inactive) and the viability was 73.3% and 88.8%.
